# Measurements published in PubChem BioAssay (NCATS).
# “And” between values parts separate entries of the source, which are not always exact repeats. Equal values may be shown once. Results filed as inconclusive are left out. A call without a number means that no potency is given here. The source made the active and inactive calls. Unless noted, the call rests on the fitted dose curve; in most records, active means well fitted curve in the direction sought with a large enough effect; inconclusive means small, poorly fitted or top-dose-only effect, or another doubt; inactive means no such curve, though single readings can be large; an effect the other way counts as inactive or inconclusive.
# Columns and labels:
# [1] = Cell Viability - LYMP2-015 (AID 971); further: nearly all actives have a fitted effect of over 55% in size
# Procedure, shortened: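 Acute toxicity was scored as a concentration-dependent drop in intracellular ATP in lymphoblastoid cells after 24 hr compound exposure in complete medium. Detection used CellTiter-Glo luciferase luminescence.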
# [2] = Cell Viability - LYMP2-017 (AID 972); further: series mostly up to about 92 µM; nearly all actives have a fitted effect of over 55% in size
# Procedure, shortened: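 Steps: plate 2500 lymphoblastoid cells per well; incubate 5 hr at 37 C; add compound across a concentration series and incubate 24 hr at 37 C; add CellTiter-Glo and read luminescence after 30 min at room temperature; fit Hill curves for AC50.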
# [3] = Cell Viability - LYMP2-019 (AID 973); further: nearly all actives have a fitted effect of over 55% in size
# Procedure, shortened: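 Cells plated at 2500/well and allowed 5 hr at 37 C before compound addition. After 24 hr incubation, CellTiter-Glo reagent was added, plates sat 30 min at room temperature, and luminescence was recorded.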
# [4] = Cell Viability - LYMP2-021 (AID 974);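 further: compound exposure lasts 24 hours at 37 °C; nearly all actives have a fitted effect of over 55% in size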
# Procedure, shortened: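 Concentration-response cytotoxicity in a human lymphoblastoid line: 24 hr treatment at 37 C in complete culture medium, tetraoctylammonium bromide as positive control, luminescent ATP quantitation as viability measure.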
# [5] = Cell Viability - LYMP2-023 (AID 975)
# Procedure, shortened: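 Concentration-dependent drop in intracellular ATP measures acute cytotoxicity in a human lymphoblastoid line treated for 24 hours in complete culture medium. AC50 values are taken from Hill-equation fits of qHTS data.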
# [6] = Cell Viability - LYMP2-002 (AID 977);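 further: series mostly up to about 92 µM; compound exposure lasted 24 h at 37 °C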
# Procedure, shortened: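 Human lymphoblastoid LYMP2-002 cells, 2500 per well, exposed to compounds for 24 h at 37 C in complete medium; viability read as intracellular ATP by CellTiter-Glo luminescence, AC50 from Hill fits.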
# [7] = Cell Viability - LYMP2-006 (AID 978); further: series mostly up to about 92 µM; nearly all actives have a fitted effect of over 60% in size
# Procedure, shortened: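 qHTS, 1536-well; 2500 cells/well, 5 hr 37 C; cpd 24 hr 37 C; CellTiter-Glo 30 min RT; luminescence. Tetraoctylammonium bromide pos. ctrl. AC50 via Hill eqn.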
# [8] = Cell Viability - LYMP2-007 (AID 979);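 further: cells exposed to compound for 24 h before reading; nearly all actives have a fitted effect of over 60% in size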
# Procedure, shortened: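 Acute toxicity is scored as a concentration-dependent fall in intracellular ATP in human lymphoblastoid cells treated 24 hr at 37 C, measured by luciferase luminescence; Hill-equation modelling yields AC50.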
# [9] = Cell Viability - LYMP2-008 (AID 980); further: nearly all actives have a fitted effect of over 60% in size
# Procedure, shortened: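 Acute cytotoxicity is scored as concentration-dependent loss of cellular ATP in a human lymphoblastoid line after 24 hr treatment at 37 C. ATP is quantified by luciferase luminescence.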
# [10] = Cell Viability - LYMP2-010 (AID 981); further: nearly all actives have a fitted effect of over 55% in size
# Procedure, shortened: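 Acute toxicity is scored as a concentration-dependent loss of cellular ATP in human lymphoblastoid cells after 24 hr compound exposure in complete medium. Tetraoctylammonium bromide is the positive control.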
# [11] = Cell Viability - LYMP2-012 (AID 982)
# [12] = Cell Viability - LYMP2-014 (AID 983); further: series mostly up to about 92 µM; nearly all actives have a fitted effect of over 50% in size
# Procedure, shortened: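 Decrease in intracellular ATP after 24 hr treatment at 37 C, measured by luciferase luminescence, indicated cytotoxicity. Concentration-response data were fitted with the standard Hill equation to give AC50.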
# [13] = Cell Viability - LYMP2-016 (AID 984); further: nearly all actives have a fitted effect of over 55% in size
# Procedure, shortened: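 qHTS, 1536-well: 2500 LYMP2-016 cells/well, 5 hr 37 C, compound added, 24 hr 37 C, CellTiter-Glo 30 min RT, luminescence. Tetraoctylammonium bromide positive control. AC50 via Hill fit.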
# [14] = Cell Viability - LYMP2-020 (AID 986)
# Procedure, shortened: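 Acute cytotoxicity in a human lymphoblastoid line is scored as a concentration-dependent fall in cellular ATP after 24 hr at 37 C in complete medium. The positive control is tetraoctylammonium bromide, and potency is given as Hill-fit AC50.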
# [15] = Cell Viability - LYMP2-022 (AID 987); further: nearly all actives have a fitted effect of over 55% in size
# Procedure, shortened: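 Acute toxicity in a human lymphoblastoid line is scored as decreased intracellular ATP after 24 hr compound treatment at 37 C. ATP is measured by CellTiter-Glo luminescence; curves are fitted with the Hill equation to give AC50.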
# [16] = Cell Viability - LYMP2-024 (AID 988); further: nearly all actives have a fitted effect of over 60% in size
# Procedure, shortened: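 Acute toxicity is measured as concentration-dependent loss of intracellular ATP in a human lymphoblastoid line treated 24 hours at 37 C. Luciferase luminescence quantifies ATP; AC50 values come from standard Hill-equation modelling.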
# [17] = Cell Viability - LYMP2-026 (AID 989); further: nearly all actives have a fitted effect of over 50% in size
# Procedure, shortened: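 Concentration-dependent loss of intracellular ATP in human lymphoblastoid cells after 24 hr at 37 C, quantified by luciferase luminescence. AC50 derived from standard Hill equation.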
# [18] = Cell Viability - LYMP1-002 - Assay at 24 hr (AID 993)
# Procedure, shortened: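 qHTS, LYMP1-002 lymphoblastoid, 24 h cpd, 37 C, CellTiter-Glo ATP luminescence; AC50 via Hill eq.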
# [19] = Cell Viability - LYMP1-002 - Assay at 40 hr (AID 994); further: nearly all actives have a fitted effect of over 60% in size
# Procedure, shortened: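 Viability in the human lymphoblastoid line was measured as intracellular ATP via CellTiter-Glo after 40 hr compound exposure. Tetraoctylammonium bromide served as positive control.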
# [20] = target: Glucocorticoid receptor (Homo sapiens) (UniProt P04150); test: qHTS assay for small molecule agonists of glucocorticoid receptor signaling (AID 588532; active means well fitted curve in the direction sought with a large enough effect in the signal ratio, with a control signal flat; the % refers to the signal ratio); conditions: HeLa MMTV-bla, beta-lactamase ratio, agonist, 18 h; stronger effect = higher value; percent of dexamethasone control, DMSO zero
# Chain of Glucocorticoid receptor (Homo sapiens) (P04150 whole entry, looked up): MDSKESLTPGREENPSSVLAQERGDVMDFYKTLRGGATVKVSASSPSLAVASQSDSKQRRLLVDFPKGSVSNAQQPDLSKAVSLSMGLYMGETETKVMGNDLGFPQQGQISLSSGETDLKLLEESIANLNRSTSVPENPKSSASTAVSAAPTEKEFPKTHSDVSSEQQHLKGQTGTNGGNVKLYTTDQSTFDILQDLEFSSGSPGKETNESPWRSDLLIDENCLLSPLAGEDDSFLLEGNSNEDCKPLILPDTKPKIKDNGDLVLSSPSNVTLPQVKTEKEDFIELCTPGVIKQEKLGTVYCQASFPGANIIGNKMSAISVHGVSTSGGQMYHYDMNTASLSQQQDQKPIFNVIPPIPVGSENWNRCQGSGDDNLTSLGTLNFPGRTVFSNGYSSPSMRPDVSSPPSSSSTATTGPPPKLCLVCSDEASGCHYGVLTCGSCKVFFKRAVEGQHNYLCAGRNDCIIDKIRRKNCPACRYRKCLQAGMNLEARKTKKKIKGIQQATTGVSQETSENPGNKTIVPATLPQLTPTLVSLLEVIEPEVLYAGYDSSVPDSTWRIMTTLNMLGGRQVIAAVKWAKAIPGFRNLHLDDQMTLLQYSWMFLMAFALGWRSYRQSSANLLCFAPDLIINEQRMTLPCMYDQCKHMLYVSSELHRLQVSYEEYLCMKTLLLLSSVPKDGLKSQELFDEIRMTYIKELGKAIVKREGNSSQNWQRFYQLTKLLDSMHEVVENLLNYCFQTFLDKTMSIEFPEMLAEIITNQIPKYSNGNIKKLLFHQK
# Procedure, shortened: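 Cells were plated and rested 3-5 h at 37 C, compounds were added in titration and incubated 18 h, then CCF4 substrate was loaded for 2 h at RT before reading blue/green fluorescence. EC50 came from Hill-equation fitting.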
# [21] = qHTS assay for small molecule antagonists of peroxisome proliferator-activated receptor delta signaling (AID 588535; active means well fitted inhibition curve with a large enough effect in the signal ratio, with a control signal flat, not every such curve was filed as active; the % refers to the signal ratio;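 on max response: cells co-treated with a PPAR-delta agonist as stimulator during compound exposure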); conditions: HEK293T PPARd-UAS-bla, beta-lactamase FRET ratio, 18 h; 460 nm channel
# Procedure, shortened: (§1)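 Cells were seeded at 4000 per well in assay medium containing 2% charcoal/dextran FBS and held 5 hrs at 37 C. Compounds were then added for 18 hrs. CCF4 substrate was applied for 2 hrs at room temperature before fluorescence reading.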
# [22] = target: Peroxisome proliferator-activated receptor delta (Homo sapiens) (UniProt Q03181); test: as above
# Chain of Peroxisome proliferator-activated receptor delta (Homo sapiens) (Q03181 whole entry, looked up): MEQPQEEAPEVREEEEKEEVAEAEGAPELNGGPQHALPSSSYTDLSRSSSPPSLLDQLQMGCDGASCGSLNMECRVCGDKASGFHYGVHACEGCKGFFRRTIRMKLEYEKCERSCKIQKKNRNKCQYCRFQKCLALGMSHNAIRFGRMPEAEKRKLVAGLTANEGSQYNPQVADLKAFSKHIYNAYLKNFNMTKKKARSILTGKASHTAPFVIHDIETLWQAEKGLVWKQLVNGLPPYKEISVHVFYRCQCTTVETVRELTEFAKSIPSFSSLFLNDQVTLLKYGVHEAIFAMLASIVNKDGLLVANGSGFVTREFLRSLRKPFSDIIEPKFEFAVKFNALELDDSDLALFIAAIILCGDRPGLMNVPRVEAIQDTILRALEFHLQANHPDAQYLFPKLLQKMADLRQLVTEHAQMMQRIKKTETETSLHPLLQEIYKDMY
# Procedure, shortened: as §1
# [23] = qHTS assay for small molecule agonists of retinoid X receptor alpha signaling (AID 588544; calls by dose curve); conditions: HEK293T RXRa-UAS-bla, beta-lactamase reporter, 18 h; 530 nm emission
# [24] = target: Retinoic acid receptor RXR-alpha (Homo sapiens) (UniProt P19793); test: as above
# Chain of Retinoic acid receptor RXR-alpha (Homo sapiens) (P19793 whole entry, looked up): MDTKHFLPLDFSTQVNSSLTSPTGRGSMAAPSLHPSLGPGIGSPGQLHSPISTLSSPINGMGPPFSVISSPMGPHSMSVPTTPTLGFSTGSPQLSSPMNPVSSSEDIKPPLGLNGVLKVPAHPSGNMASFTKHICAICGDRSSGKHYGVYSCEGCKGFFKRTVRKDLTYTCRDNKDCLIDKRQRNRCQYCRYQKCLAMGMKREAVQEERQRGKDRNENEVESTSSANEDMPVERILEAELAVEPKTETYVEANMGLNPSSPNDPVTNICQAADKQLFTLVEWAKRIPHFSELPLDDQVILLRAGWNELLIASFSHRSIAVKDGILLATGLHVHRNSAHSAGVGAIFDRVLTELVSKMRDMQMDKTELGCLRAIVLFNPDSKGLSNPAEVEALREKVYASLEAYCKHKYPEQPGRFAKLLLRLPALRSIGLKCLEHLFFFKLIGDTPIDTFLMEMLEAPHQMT
# [25] = target: Thyroid hormone receptor beta (Homo sapiens) (UniProt P10828); test: qHTS assay for small molecule agonists of thyroid hormone receptor beta signaling (AID 588545; calls by dose curve)
# Chain of Thyroid hormone receptor beta (Homo sapiens) (P10828 whole entry, looked up): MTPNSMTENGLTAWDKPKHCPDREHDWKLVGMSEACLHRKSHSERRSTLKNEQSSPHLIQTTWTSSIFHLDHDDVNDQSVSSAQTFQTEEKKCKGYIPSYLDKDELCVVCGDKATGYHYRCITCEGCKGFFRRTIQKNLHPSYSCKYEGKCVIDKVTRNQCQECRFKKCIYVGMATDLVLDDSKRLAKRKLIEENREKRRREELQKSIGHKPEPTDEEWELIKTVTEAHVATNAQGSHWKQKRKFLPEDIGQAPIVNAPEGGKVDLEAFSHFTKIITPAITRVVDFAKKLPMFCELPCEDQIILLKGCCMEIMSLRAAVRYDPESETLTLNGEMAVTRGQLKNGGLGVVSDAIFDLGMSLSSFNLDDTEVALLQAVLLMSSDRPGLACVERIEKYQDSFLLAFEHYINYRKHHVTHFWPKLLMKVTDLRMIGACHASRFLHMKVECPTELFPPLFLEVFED
# Procedure, shortened: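 Efficacy and EC50 values derive from Hill fits of qHTS titration data, normalized to 10 nM T3 and DMSO-only wells. HEK 293 reporter cells were stimulated for 18 hrs at 37 C, with beta-lactamase activity measured by CCF4 fluorescence.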
# [26] = qHTS assay for small molecule antagonists of retinoid X receptor alpha signaling (AID 588546; active means well fitted inhibition curve with a large enough effect in the signal ratio, with a control signal flat, not every such curve was filed as active; the % refers to the signal ratio;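 further: cells stimulated with 9-cis-retinoic acid as agonist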); conditions: HEK293T RXRa-UAS-bla, beta-lactamase ratio, antagonist mode; measured here: W530 green channel, cytotoxicity proxy
# Procedure, shortened: (§2)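 Beta-lactamase reporter inhibition, read as CCF4 fluorescence ratio (ex 405, em 460/530 nm) after 2 h at RT. HEK293T UAS-bla cells, 2500/well, were stimulated with 9-cis-RA at 500 or 100 nM final alongside test compound for 18 h at 37 C.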
# [27] = target: Retinoic acid receptor RXR-alpha (Homo sapiens) (UniProt P19793); test: as above; conditions: HEK293T RXRa-UAS-bla, beta-lactamase ratio, antagonist mode
# Procedure, shortened: as §2
# [28] = target: Thyroid hormone receptor beta (Homo sapiens) (UniProt P10828); test: qHTS assay for small molecule antagonists of thyroid hormone receptor beta signaling (AID 588547; active means well fitted inhibition curve with a large enough effect in the signal ratio, with a control signal flat, not every such curve was filed as active; the % refers to the signal ratio;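 further: cells stimulated with 0.4 nM T3 agonist during compound exposure; series mostly up to about 77 µM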); conditions: TR-UAS-bla HEK293, beta-lactamase ratio, antagonist mode, 18 h
# Procedure, shortened: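 TR-UAS-bla GripTite HEK293 cells in 2% charcoal/dextran FBS medium; compounds 0.59 nM to 92 uM with T3 at 0.4nM final, 18 h at 37 C. Beta-lactamase read by CCF4 fluorescence (460/530 nm); Hill fits gave IC50 and efficacy.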
# [29] = target: Voltage-gated inwardly rectifying potassium channel KCNH2 (Homo sapiens) (UniProt Q12809); test: qHTS Assay for Small Molecule Inhibitors of the Human hERG Channel Activity (AID 588834);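 further: top concentration of the series differs between compounds; lower thallium flux fluorescence means stronger hERG block; nearly all actives have a fitted effect of over 50% in size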
# Chain of Voltage-gated inwardly rectifying potassium channel KCNH2 (Homo sapiens) (Q12809 whole entry, looked up): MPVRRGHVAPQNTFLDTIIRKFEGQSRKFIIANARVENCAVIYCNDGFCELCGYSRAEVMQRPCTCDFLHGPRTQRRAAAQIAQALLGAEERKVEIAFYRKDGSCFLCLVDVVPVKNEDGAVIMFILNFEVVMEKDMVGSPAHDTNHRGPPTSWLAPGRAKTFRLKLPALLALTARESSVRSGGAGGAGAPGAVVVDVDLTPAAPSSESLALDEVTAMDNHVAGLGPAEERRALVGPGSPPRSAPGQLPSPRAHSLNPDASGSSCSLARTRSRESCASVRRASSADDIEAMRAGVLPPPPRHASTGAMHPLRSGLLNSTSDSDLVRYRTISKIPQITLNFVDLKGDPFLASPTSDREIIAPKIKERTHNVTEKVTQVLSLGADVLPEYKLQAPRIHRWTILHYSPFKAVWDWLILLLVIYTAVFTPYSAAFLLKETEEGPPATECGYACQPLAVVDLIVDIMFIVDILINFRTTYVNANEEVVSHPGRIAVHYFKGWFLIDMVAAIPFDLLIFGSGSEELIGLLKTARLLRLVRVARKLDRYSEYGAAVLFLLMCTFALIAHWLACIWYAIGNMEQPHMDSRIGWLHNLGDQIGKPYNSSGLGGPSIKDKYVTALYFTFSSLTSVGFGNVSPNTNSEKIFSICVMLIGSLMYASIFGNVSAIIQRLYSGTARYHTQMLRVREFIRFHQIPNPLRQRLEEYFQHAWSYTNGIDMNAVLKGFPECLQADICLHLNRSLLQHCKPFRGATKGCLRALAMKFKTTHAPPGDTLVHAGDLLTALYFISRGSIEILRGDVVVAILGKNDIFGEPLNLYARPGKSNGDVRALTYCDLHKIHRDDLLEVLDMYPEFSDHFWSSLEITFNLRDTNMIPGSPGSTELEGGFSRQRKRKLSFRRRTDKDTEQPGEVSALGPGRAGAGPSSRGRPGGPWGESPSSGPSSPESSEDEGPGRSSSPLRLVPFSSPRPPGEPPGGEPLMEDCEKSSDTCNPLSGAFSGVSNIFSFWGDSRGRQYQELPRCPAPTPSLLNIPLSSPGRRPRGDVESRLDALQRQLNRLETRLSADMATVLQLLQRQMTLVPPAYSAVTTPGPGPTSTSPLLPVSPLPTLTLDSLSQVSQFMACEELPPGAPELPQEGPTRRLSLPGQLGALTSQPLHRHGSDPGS
# Procedure, shortened: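 Concentration-response qHTS measuring drop in thallium-sensitive dye signal. U2OS cells carrying BacMam hERG; compound exposure ~10 min, then stimulation buffer and 2 min read at 1 sec intervals.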
# [30] = qHTS assay for small molecule activators of the p53 signaling pathway (AID 651743; active means well fitted activation curve with a large enough effect in the signal ratio, not every such curve was filed as active; the % refers to the signal ratio; further: series mostly up to about 92 µM); conditions: HCT-116 p53RE-bla, beta-lactamase FRET ratio, 16 h; activation: stronger effect = higher value
# Procedure, shortened: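 HCT-116 p53RE-bla, 4,000 cells/well; 5 h settle; cpd/DMSO 16 h, 37 C; LiveBLAzer B/G 2 h RT; fluorescence intensity.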
# [31] = target: Peroxisome proliferator-activated receptor alpha (Homo sapiens) (UniProt Q07869); test: qHTS assay for small molecule agonists of the peroxisome proliferator-activated receptor alpha (PPARalpha) signaling pathway (AID 651778); conditions: PathHunter PPARalpha complementation, chemiluminescence, 6 h; max response: stronger effect = higher value
# Chain of Peroxisome proliferator-activated receptor alpha (Homo sapiens) (Q07869 whole entry, looked up, the tested form may be a part): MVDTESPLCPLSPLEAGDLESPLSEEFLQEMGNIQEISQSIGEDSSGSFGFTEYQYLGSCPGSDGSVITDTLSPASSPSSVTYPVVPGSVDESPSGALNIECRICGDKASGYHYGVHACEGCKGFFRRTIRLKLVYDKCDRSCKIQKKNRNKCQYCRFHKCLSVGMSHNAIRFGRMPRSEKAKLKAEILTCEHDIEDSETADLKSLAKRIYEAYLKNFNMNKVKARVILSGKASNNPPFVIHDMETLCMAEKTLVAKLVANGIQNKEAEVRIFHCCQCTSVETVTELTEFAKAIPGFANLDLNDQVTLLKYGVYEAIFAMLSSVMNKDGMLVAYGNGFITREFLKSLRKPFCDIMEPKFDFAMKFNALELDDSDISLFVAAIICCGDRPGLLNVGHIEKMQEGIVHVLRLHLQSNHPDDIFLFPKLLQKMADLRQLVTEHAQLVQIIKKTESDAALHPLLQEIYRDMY
# Procedure, shortened: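 Enzyme-fragment complementation assay in which ligand-bound PPARalpha translocates and forms an active enzyme that generates chemiluminescence. Cells were plated overnight, exposed to compound for 6 hr at 37 C, and then given detection reagent for 60 min at room temperature.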
# [32] = target: Nuclear receptor ROR-gamma (Homo sapiens) (UniProt P51449); test: qHTS assay for small molecule antagonists of the retinoid-related orphan receptor gamma (ROR-gamma) signaling pathway (AID 651802)
# Chain of Nuclear receptor ROR-gamma (Homo sapiens) (P51449 whole entry, looked up): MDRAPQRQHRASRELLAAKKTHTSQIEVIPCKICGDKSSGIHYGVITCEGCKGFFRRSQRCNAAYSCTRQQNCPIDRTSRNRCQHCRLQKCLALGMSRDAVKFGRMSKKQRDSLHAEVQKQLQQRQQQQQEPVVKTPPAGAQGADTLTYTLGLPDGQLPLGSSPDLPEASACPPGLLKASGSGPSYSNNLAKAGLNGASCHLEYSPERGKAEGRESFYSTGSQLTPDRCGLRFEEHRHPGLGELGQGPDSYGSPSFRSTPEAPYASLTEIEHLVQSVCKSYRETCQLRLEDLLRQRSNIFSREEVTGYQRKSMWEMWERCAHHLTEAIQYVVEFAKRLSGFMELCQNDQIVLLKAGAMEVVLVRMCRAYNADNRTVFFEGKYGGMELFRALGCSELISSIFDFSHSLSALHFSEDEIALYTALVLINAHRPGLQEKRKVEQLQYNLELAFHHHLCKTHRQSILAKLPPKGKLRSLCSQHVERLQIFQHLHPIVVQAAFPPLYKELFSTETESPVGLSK
# Procedure, shortened: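 Antagonism is scored as a fall in luminescence from a RORE-luciferase reporter in CHO cells expressing ROR under a TET-inducible promoter, measured 16hr after doxycycline induction in the presence of compound.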
# [33] = qHTS assay for small molecule agonists of the antioxidant response element (ARE) signaling pathway measured by Nrf2-dependant transcriptional activity (AID 720636; active means well fitted curve in the direction sought with a large enough effect in the repeat runs; an effect the other way counts as inactive or inconclusive;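 further: HepG2 cells with an ARE-driven luciferase reporter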)
# Procedure, shortened: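 HepG2 ARE-luc reporter line, 1% dialyzed FBS; 6 hr attachment at 37 C, compound pinned in, 16 hr at 37 C/5% CO2; ONE-Glo, 30 min RT, luminescence read.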
# [34] = qHTS assay for small molecule antagonists of the retinoid-related orphan receptor gamma (ROR-gamma) signaling pathway - cell viability counter screen (AID 720652; active means well fitted curve in the direction sought with a large enough effect in the repeat runs; an effect the other way counts as inactive or inconclusive;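 further: CHO reporter cells with doxycycline-induced ROR-gamma expression; series mostly up to about 92 µM; compound exposure lasted 16 hr before ATP read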)
# Procedure, shortened: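 Cytotoxicity is quantified via intracellular ATP (CellTiter-Glo luminescence) in doxycycline-induced CHO ROR response element-luciferase reporter cells treated with compound for 16 hr at 37 C, 5% CO2.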
# [35] = qHTS assay for small molecule agonists of the antioxidant response element (ARE) signaling pathway measured by Nrf2-dependant transcriptional activity - cell viability counter screen (AID 720653; active means well fitted curve in the direction sought with a large enough effect in the repeat runs; an effect the other way counts as inactive or inconclusive); conditions: ARE-bla HepG2 viability, CellTiter-Glo ATP luminescence, 16 h; max response: stronger effect = lower value
# Procedure, shortened: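 ARE-bla HepG2 cells treated with compounds for 16 h at 37C; this counter screen measures viability as intracellular ATP by CellTiter-Glo luminescence after 30 min at room temperature.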
# [36] = qHTS assay for cell viability of HEK293 cells (AID 743288); conditions: ATP luminescence (CellTiter-Glo), 18 h; max response: stronger effect = lower value; further: nearly all actives have a fitted effect of over 50% in size
# Procedure, shortened: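 Environmental chemicals tested in qHTS format against parental HEK293 cells; 18 h treatment, 37 C; read-out ATP luminescence (CellTiter-Glo), 30 min RT development.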
# [37] = qHTS assay for cell viability of the p53RE-bla HCT-116 cell line (AID 743292); further: nearly all actives have a fitted effect of over 55% in size
# Procedure, shortened: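 Luminescent ATP quantitation (CellTiter-Glo) served as the viability read-out; reagent was added after 16 h compound exposure at 37 C and read after 30 min at room temperature. Cells: p53RE-bla HCT-116, 4,000 per well.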
# [38] = target: Nuclear receptor subfamily 1 group I member 2 (Rattus norvegicus) (UniProt Q9R1A7); test: qHTS assay for small molecule activators of the rat pregnane X receptor (rPXR) signaling pathway (AID 651751; call rule not given here); conditions: rPXR reporter cells, luciferase (One-Glo), 24 h
# Chain of Nuclear receptor subfamily 1 group I member 2 (Rattus norvegicus) (Q9R1A7 whole entry, looked up): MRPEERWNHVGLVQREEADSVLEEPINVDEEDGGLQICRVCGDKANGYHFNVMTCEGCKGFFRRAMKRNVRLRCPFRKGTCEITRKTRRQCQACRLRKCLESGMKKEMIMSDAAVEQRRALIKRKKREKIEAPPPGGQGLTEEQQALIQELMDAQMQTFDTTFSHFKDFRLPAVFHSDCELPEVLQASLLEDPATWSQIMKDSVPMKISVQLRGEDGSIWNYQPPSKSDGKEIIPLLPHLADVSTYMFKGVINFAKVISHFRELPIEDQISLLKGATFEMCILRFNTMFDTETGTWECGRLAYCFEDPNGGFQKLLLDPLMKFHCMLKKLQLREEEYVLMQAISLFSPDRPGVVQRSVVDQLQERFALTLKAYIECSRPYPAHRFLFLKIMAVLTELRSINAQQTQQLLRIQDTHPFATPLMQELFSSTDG
# [39] = qHTS assay for small molecule activators of the human pregnane X receptor (PXR) signaling pathway (AID 720659; call rule not given here)
compound,measurement,setting,value
O=C(/C=C/c1ccc(O)c(O)c1)OC1C[C@](O)(C(=O)O)C[C@@H](O)[C@H]1O (some centres undefined),Potency,[1],inactive
same,Potency,[2],inactive
same,Potency,[3],inactive
same,Potency,[4],inactive
same,Potency,[5],inactive
same,Potency,[6],inactive
same,Potency,[7],inactive
same,Potency,[8],inactive
same,Potency,[9],inactive
same,Potency,[10],inactive
same,Potency,[11],inactive
same,Potency,[12],inactive
same,Potency,[13],inactive
same,Potency,[14],inactive
same,Potency,[15],inactive
same,Potency,[16],inactive
same,Potency,[17],inactive
same,Potency,[18],inactive
same,Potency,[19],inactive
same,activation,[20],6.81% (inactive) and -6.91% (inactive)
same,max response,[21],3.46% and 31.4%
same,outcome,[22],inactive
same,max response,[23],6.31% and 0.0385%
same,outcome,[24],inactive
same,outcome,[25],inactive
same,max response,[26],-7.31% and 4.34%
same,max response,[27],-11.4% (inactive) and -2.14% (inactive)
same,activity change % (negative = inhibition),[28],-9.6% (inactive) and 0.221% (inactive)
same,Potency,[29],inactive
same,activation,[30],-1.07% (inactive) and -1.86% (inactive)
same,max response,[31],-2.67% (inactive) and 0.743% (inactive)
same,Potency,[32],inactive
same,Potency,[33],inactive
same,Potency,[34],inactive
same,max response,[35],-1.61% (inactive) and -3.17% (inactive)
same,max response,[36],5.94% (inactive) and -3.39% (inactive)
same,Potency,[37],inactive
same,max response,[38],-2.65% (inactive) and 8.84% (inactive)
same,outcome,[39],inactive
